Source: PubChem BioAssay (NCI)
The panel holds about 79,000 compounds, 15% with a hit somewhere; the sample as a whole holds those more often. Unmarked numbers belong to inactive results. Calls of active or inactive are those of the source. No stated cut-off is given here; in the data, active means growth inhibition above about 70%; inactive means the rest.

Experiment: NCI Yeast Anticancer Drug Screen. Data for the cln2 rad14 strain (AID 165);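 further: 0% = growth equal to vehicle treated cultures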
Details: S. cerevisiae cln2 rad14 strain, at 50.0 µM (retest, dose inferred, filed as 5.0), stronger effect = higher value
How it was run: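 The screen exposed genetically defined yeast (cln2 rad14) to test compounds and scored growth inhibition relative to vehicle-treated controls.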

SMILES	growth inhibition
Oc1c(Br)cc(Cl)cc1Br	98% (active)
COc1ccc(C2Oc3ccc(Cl)cc3C=C2[N+](=O)[O-])cc1OC (stereo not given)	96% (active)
COC(=O)C(=O)CC(=O)c1cccc(Cl)c1	99% (active)
O/N=C(/C[N+]12CN3CN(CN(C3)C1)C2)c1ccc(I)cc1	23%
COc1cc(CCN=Cc2cc(Cl)cc(Cl)c2O)c([N+](=O)[O-])cc1OC	57%
COc1ccc2c(c1OC)C1=C(C2=O)c2cc3c(cc2CCN1)OCO3	95% (active)
CC(C)(C)[Si](C)(C)OCC1OC(n2cc(I)c(N)nc2=O)C(O[Si](C)(C)C(C)(C)C)C1O[Si](C)(C)C(C)(C)C (stereo not given)	51%
O=S(=O)(Nc1ccccn1)c1ccc(NCc2c3ccccc3nc3cc(Cl)ccc23)cc1	36%
OCc1ccc2c(c1)CC1(C2)Cc2cc3c(cc2C1O)CCC3 (stereo not given)	51%
COc1cc(C(c2cc3c(cc2O)OCO3)N2CCOCC2)ccc1O (stereo not given)	3%
CCCCCCCCCCCCCCSC(=N)N	95% (active)
Cc1ccccc1NC(=S)Nc1ccccc1O	63%
c1cc2cc(Cc3ccc4[nH]ccc4c3)ccc2[nH]1	10%
N=C(N)c1ccc(-c2ccc(-c3ccc(C(=N)N)cc3)o2)cc1	35%
O=c1oc2c/c(=C\c3ccccc3)c(=O)c3cccc1c3-2	96% (active)
CCCCCCCC(=O)/C=C/c1ccc(C)cc1	-86%
COc1ccc(CCC2(C)OCCC(C)O2)cc1 (stereo not given)	95% (active)
O=C(O)C(SC1=NNC2(C(=O)N1)c1ccccc1-c1ccccc12)SC1=NNC2(C(=O)N1)c1ccccc1-c1ccccc12	66%
CC1(C)NNC(=S)NN1	7%
O=C([O-])c1ccccc1[I+]c1ccc(C2CCCCC2)cc1	47%

SMILES	growth inhibition
ClC1=C(Cl)C(Cl)(C(Cl)(Cl)Cl)C(Cl)=C1Cl	98% (active)
Cn1nc(N)c2cccnc21	1%
CC(C)(C)c1ccc(-n2c3nc(=O)n(-c4ccccc4C(F)(F)F)c(=O)c-3cc3ccccc32)cc1	97% (active)
C/C(=N\Nc1ccccn1)c1ccccn1	99% (active)
COc1ccc2c(C)cc(N/N=C(\C)c3ccccn3)nc2c1	28%
CC([NH-])C(=O)O.[Cu+2].[NH-]C(Cc1cnc[nH]1)C(=O)O (stereo not given)	12%
COc1ccc(C)cc1NC(=O)ON=C1CCCCC1	81% (active)
Oc1c(N(Cc2ccccc2)Cc2ccccc2)ccc2cccnc12	95% (active)
Cc1ccc2[nH]c3cc4ccncc4cc3c2c1	96% (active)
Cc1ccc2nn(-c3ccc(O)cc3)nc2c1	39%
Oc1ccc2c(ccc3ccccc32)c1	99% (active)
ClCc1ccc2ccc3ccc(CCl)nc3c2n1	81% (active)
CC(=O)c1c(O)c2ccc(Cl)cc2[nH]c1=O	59%
O=C(c1ccc(Cl)cc1)c1ccc(OCCCOc2ccc(C(=O)c3ccc(Cl)cc3)cc2)cc1	-7%
C=C1CC2(C[C@@H](c3ccccc3)O[C@@H](c3ccccc3)C2)OC1=O (stereo not given in full)	97% (active)
O=C(N=Nc1c(O)[nH]c2ccccc12)C(O)(c1ccccc1)c1ccccc1	27%
C/C(=N\O)c1ccc2c3c(ccc([N+](=O)[O-])c13)CC2	-5%
N#CS/C(Cl)=C(/C(Cl)=C(Cl)Cl)[N+](=O)[O-]	98% (active)
N#C/C(=C1C=C/C(=N/O)C=C/1Cl)c1ccccc1	6%
O=C1/C(=C/c2ccc(Cl)c(Cl)c2)CN(C(=O)CCN2CCOCC2)C/C1=C\c1ccc(Cl)c(Cl)c1	89% (active)

Same assay, conditions: S. cerevisiae cln2 rad14 strain, at 50.0 µM, stronger effect = higher value

SMILES	growth inhibition
Oc1c(Br)cc(Cl)cc1Br	90.5% (active)
COc1ccc(C2Oc3ccc(Cl)cc3C=C2[N+](=O)[O-])cc1OC (stereo not given)	84.3% (active)
COC(=O)C(=O)CC(=O)c1cccc(Cl)c1	21.8%
O/N=C(/C[N+]12CN3CN(CN(C3)C1)C2)c1ccc(I)cc1	91.7% (active)
COc1cc(CCN=Cc2cc(Cl)cc(Cl)c2O)c([N+](=O)[O-])cc1OC	43%
COc1ccc2c(c1OC)C1=C(C2=O)c2cc3c(cc2CCN1)OCO3	40.9%
CC(C)(C)[Si](C)(C)OCC1OC(n2cc(I)c(N)nc2=O)C(O[Si](C)(C)C(C)(C)C)C1O[Si](C)(C)C(C)(C)C (stereo not given)	32.3%
O=S(=O)(Nc1ccccn1)c1ccc(NCc2c3ccccc3nc3cc(Cl)ccc23)cc1	31.9%
OCc1ccc2c(c1)CC1(C2)Cc2cc3c(cc2C1O)CCC3 (stereo not given)	47.4%
COc1cc(C(c2cc3c(cc2O)OCO3)N2CCOCC2)ccc1O (stereo not given)	47.6%
CCCCCCCCCCCCCCSC(=N)N	54.5%
Cc1ccccc1NC(=S)Nc1ccccc1O	-27.8%
c1cc2cc(Cc3ccc4[nH]ccc4c3)ccc2[nH]1	-1.1%
N=C(N)c1ccc(-c2ccc(-c3ccc(C(=N)N)cc3)o2)cc1	75.5% (active)
O=c1oc2c/c(=C\c3ccccc3)c(=O)c3cccc1c3-2	87.2% (active)
CCCCCCCC(=O)/C=C/c1ccc(C)cc1	30.2%
COc1ccc(CCC2(C)OCCC(C)O2)cc1 (stereo not given)	28.6%
O=C(O)C(SC1=NNC2(C(=O)N1)c1ccccc1-c1ccccc12)SC1=NNC2(C(=O)N1)c1ccccc1-c1ccccc12	95.8% (active)
CC1(C)NNC(=S)NN1	9.75%
O=C([O-])c1ccccc1[I+]c1ccc(C2CCCCC2)cc1	73.2% (active)

SMILES	growth inhibition
ClC1=C(Cl)C(Cl)(C(Cl)(Cl)Cl)C(Cl)=C1Cl	99.4% (active)
Cn1nc(N)c2cccnc21	45.1%
CC(C)(C)c1ccc(-n2c3nc(=O)n(-c4ccccc4C(F)(F)F)c(=O)c-3cc3ccccc32)cc1	60.5%
C/C(=N\Nc1ccccn1)c1ccccn1	97.3% (active)
COc1ccc2c(C)cc(N/N=C(\C)c3ccccn3)nc2c1	99.5% (active)
CC([NH-])C(=O)O.[Cu+2].[NH-]C(Cc1cnc[nH]1)C(=O)O (stereo not given)	96% (active)
COc1ccc(C)cc1NC(=O)ON=C1CCCCC1	90.5% (active)
Oc1c(N(Cc2ccccc2)Cc2ccccc2)ccc2cccnc12	96.2% (active)
Cc1ccc2[nH]c3cc4ccncc4cc3c2c1	96.7% (active)
Cc1ccc2nn(-c3ccc(O)cc3)nc2c1	29.3%
Oc1ccc2c(ccc3ccccc32)c1	99% (active)
ClCc1ccc2ccc3ccc(CCl)nc3c2n1	27.8%
CC(=O)c1c(O)c2ccc(Cl)cc2[nH]c1=O	31.5%
O=C(c1ccc(Cl)cc1)c1ccc(OCCCOc2ccc(C(=O)c3ccc(Cl)cc3)cc2)cc1	38.1%
C=C1CC2(C[C@@H](c3ccccc3)O[C@@H](c3ccccc3)C2)OC1=O (stereo not given in full)	90.5% (active)
O=C(N=Nc1c(O)[nH]c2ccccc12)C(O)(c1ccccc1)c1ccccc1	35.5%
C/C(=N\O)c1ccc2c3c(ccc([N+](=O)[O-])c13)CC2	34.9%
N#CS/C(Cl)=C(/C(Cl)=C(Cl)Cl)[N+](=O)[O-]	48.6%
N#C/C(=C1C=C/C(=N/O)C=C/1Cl)c1ccccc1	69.5%
O=C1/C(=C/c2ccc(Cl)c(Cl)c2)CN(C(=O)CCN2CCOCC2)C/C1=C\c1ccc(Cl)c(Cl)c1	87.3% (active)
